Results published in the supplement of paper PMC10127200.
Where a name gives a salt, the structure may show the parent alone.

Legend:
Test in all cases: Euclidean distance of Cell Painting phenotypic profile (signed KS, 77 features) to DMSO centroid (dimensionless distance); 5 or 10 uM (library dependent); higher = stronger phenotypic change vs DMSO (phenoactivity)
Conditions in all cases: 48 h
786-O = system: 786-O
Procedure, shortened: (§1)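 Harmony extracted 77 features from 20X confocal images (9 fields/well) of stained cells, scoring each as a signed Kolmogorov-Smirnov statistic against same-plate vehicle wells. The cells, five cancer lines and a healthy fibroblast line, had received library compounds for 48 h at 10 or 5 uM depending on library, with 0.1% DMSO final. Phenoactivity is the Euclidean distance from each plate-position-corrected, correlation-weighted, top-dose replicate-averaged profile to the median vehicle profile.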

A549 = system: A549
Procedure, shortened: as §1

DU145 = system: DU145
Procedure, shortened: as §1

FB = system: FB
Procedure, shortened: as §1

HEPG2 = system: HEPG2
Procedure, shortened: as §1

OVCAR4 = system: OVCAR4
Procedure, shortened: as §1

| SMILES | Euclidean distance (786-O) | Euclidean distance (A549) | Euclidean distance (DU145) | Euclidean distance (FB) | Euclidean distance (HEPG2) | Euclidean distance (OVCAR4) |
| --- | --- | --- | --- | --- | --- | --- |
| CCCCC(=O)O[C@H]1CC[C@H]2[C@@H]3CCc4cc(O)ccc4[C@H]3CC[C@]12C [Estradiol valerate] | 1.37 | 0.77 | 1.17 | 0.885 | 0.621 | 1.21 |
| N#CC[C@H](C1CCCC1)n1cc(-c2ncnc3[nH]ccc23)cn1 | 2.03 | 1.27 | 1.36 | 1.23 | 0.819 | 0.709 |
| COc1ccc2[nH]c([S@@+]([O-])Cc3ncc(C)c(OC)c3C)nc2c1 [NEXIUM (esomeprazole magnesium)] | 1.31 | 0.829 | 1.47 | 0.904 | 1.81 | 1.65 |
| CC[C@H]1[C@@H](O)[C@@H]2[C@H](CC[C@]3(C)[C@@H]([C@H](C)CCC(=O)O)CC[C@@H]23)[C@@]2(C)CC[C@@H](O)C[C@@H]12 [Obeticholic Acid] | 0.797 | 0.614 | 0.878 | 0.944 | 0.851 | 0.844 |
| CC(O)c1cc(C(=O)N[C@@H](C)Cn2ccc(-c3ccc(C#N)c(Cl)c3)n2)n[nH]1 (some centres not stated) [Darolutamide (ODM-201)] | 0.846 | 0.505 | 1.04 | 1.05 | 0.543 | 0.668 |
| Cc1cn([C@H]2C=C[C@@H](CO)O2)c(=O)[nH]c1=O [Stavudine (d4T)] | 1.64 | 1.46 | 0.564 | 0.969 | 0.716 | 1.06 |
| O=C(Nc1c(Cl)cncc1Cl)c1ccc(OC(F)F)c(OCC2CC2)c1 [Roflumilast] | 1.07 | 1.27 | 0.92 | 0.952 | 0.815 | 1.12 |
| CC1(C)S[C@@H]2[C@H](NC(=O)[C@H](N)c3ccccc3)C(=O)N2[C@H]1C(=O)OCOC(=O)[C@@H]1N2C(=O)C[C@H]2S(=O)(=O)C1(C)C [Sultamicillin Tosylate] | 1.06 | 1.18 | 0.926 | 1.01 | 0.775 | 0.992 |
| Cc1c(Cn2c(C)nc3c(C(=O)O)cc(N4CCOCC4)cc32)cccc1C(F)(F)F | 2.39 | 1.14 | 1.28 | 1.21 | 0.982 | 1.33 |
| OC[C@@H](O)[C@@H](O[C@@H]1O[C@H](CO)[C@H](O)[C@H](O)[C@H]1O)[C@H](O)[C@@H](O)CO [Lactitol] | 0.637 | 0.843 | 0.537 | 0.733 | 0.29 | 1.17 |
| O=C(O)Cc1ccc(-c2ccccc2)cc1 [4-Biphenylacetic acid] | 1.14 | 1.09 | 1.65 | 1.66 | 0.638 | 1.62 |
| CN(CCOc1ccc(CC2SC(=O)NC2=O)cc1)c1ccccn1 (configuration not stated) [Rosiglitazone maleate] | 0.964 | 0.896 | 1.89 | 1.31 | 0.95 | 1.34 |
| CC(C)NCC(O)c1ccc(NS(C)(=O)=O)cc1 (configuration not stated) [Sotalol] | 1.21 | 0.865 | 0.768 | 0.911 | 0.602 | 1.02 |
| O=C(Nc1ccc([N+](=O)[O-])cc1Cl)c1cc(Cl)ccc1O [Niclosamide] | 2.27 | 2.95 | 2.1 | 3.12 | 0.819 | 2.45 |
| O=C1c2cccc3c2[C@H](CCC3)CN1[C@@H]1CN2CCC1CC2 [Palonosetron HCl] | 1.56 | 0.602 | 0.971 | 0.972 | 1.29 | 1.22 |
| Cc1cc(C)cc(NC(=O)Cc2ccc(OC(C)(C)C(=O)O)cc2)c1 [Efaproxiral Sodium] | 1.04 | 0.727 | 0.774 | 0.966 | 0.587 | 0.981 |
| COc1cc(C(=O)O)ccc1NC(=O)[C@@H]1N[C@@H](CC(C)(C)C)[C@](C#N)(c2ccc(Cl)cc2F)[C@H]1c1cccc(Cl)c1F [Idasanutlin (RG-7388)] | 1.61 | 1.57 | 1.55 | 1.43 | 1.15 | 1.59 |
